Results filed as inconclusive are left out. Activity calls are given as the source filed them. Unless noted, calls come from the whole dose curve; as a rule, active = well fitted curve in the direction sought with a large enough effect; inconclusive = small, poorly fitted or top-dose-only effect, or another doubt; inactive = no such curve, though single readings can be large; an effect the other way counts as inactive or inconclusive.

Assay [1] addresses Transient receptor potential cation channel subfamily V member 1 (Homo sapiens) (UniProt Q8NER1). As to the kind of experiment: HTS Assay for Compounds that Act as Enhancers of the Vanilloid Receptor 1 (AID 488979). Note: 0% is about no effect. An outline of the steps: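 Calcium influx kinetics via Fluo-8 (480/520 nm) in TRPV1-expressing cells, 2000/well cultured overnight at 35.5C. Compound-alone read 3 min (agonist phase), followed by EC20 capsaicin challenge for 2 min (enhancer phase).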

Assay [2] addresses Thyrotropin receptor (Homo sapiens) (UniProt P16473). As to the kind of experiment: qHTS Assay for Antagonists of the Thyroid Stimulating Hormone Receptor (AID 488980). Note: series mostly up to about 58 µM; 0% is about no effect. In a few lines:
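HEK293 cells transfected with human TSHR, suspended in HEPES-buffered HBSS with 70 uM RO 20-1724, were treated with compounds plus TSH at EC80 (4 nM final). cAMP was measured by competitive HTRF (cryptate anti-cAMP antibody, cAMP-d2 acceptor).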
(Quantitative high-throughput screening tests each substance at several concentrations.)

Assay [3] concerns the target D(1A) dopamine receptor (Homo sapiens) (UniProt P21728). As to the kind of experiment: HTS Assay for Allosteric Agonists of the Human D1 Dopamine Receptor: Primary Screen for Agonists (AID 488981). Note: 0% is about no effect. In a few lines: (§1)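 Calcium flux in an inducible, force-coupled HEK293 Trex D1 line (overnight at 30 C): agonist mode is the 180 s kinetic read after compound; potentiator mode is the following 180 s read after dopamine at EC20.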

Assay [4] shares this target. As to the kind of experiment: HTS Assay for Allosteric Agonists of the Human D1 Dopamine Receptor: Primary Screen for Potentiators (AID 488982). Note: 0% is about no effect. In a few lines: as §1
Assay [5] shares this target. As to the kind of experiment: HTS Assay for Allosteric Agonists of the Human D1 Dopamine Receptor: Primary Screen for Antagonists (AID 488983).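 Note: calcium flux response to an EC80 dopamine challenge measured with no-wash dye; nearly all actives have a fitted effect of over 65% in size.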 Note: potency is the fitted concentration of half-maximal effect. In a few lines:
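Calcium flux readout, no-wash dye, inducible HEK293 T-REx D1 line (force-coupled). Compound added after 10 s baseline, 180 s kinetic read; then dopamine at EC80, further 180 s read.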

The nature of assay [6]: Validation screen for small molecules that induce genotoxicity in human embryonic kidney (HEK293T) cells expressing luciferase-tagged ELG1 (AID 493106). Note: 0% is about no effect. An outline of the steps: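 qHTS format; 2,000 HEK293T ELG1-luc cells/well; 23 nL compound via pin tool; 16 hr, 37 °C/5% CO2; ONE-Glo, 30 min RT; luminescence read.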
Assay [7] deals with ATPase family AAA domain-containing protein 5 (Homo sapiens) (UniProt Q96QE3). As to the kind of experiment: Validation screen for small molecules that inhibit ELG1-dependent DNA repair in human embryonic kidney (HEK293T) cells expressing luciferase-tagged ELG1 (AID 493107).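 Note: cells co-treated with the DNA-damaging agent 5-fluorouridine alongside compound; series mostly up to about 46 µM; % is set by controls: 0 for no effect and ±100 for the full control effect; inhibitors lower the ELG1-luciferase luminescence signal; nearly all actives have a fitted effect of over 70% in size.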 An outline of the steps:
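ELG1-luciferase HEK293T reporter; 5-fluorouridine + compound/DMSO, 16 hr, 37 °C, 5% CO2; ONE-Glo 30 min RT; luminescence read, qHTS format.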

Assay [8] is described as follows: Nrf2 qHTS screen for inhibitors: Validation (AID 493153; active = well fitted inhibition curve with a large enough effect in the main read-out, with a control signal flat, not every such curve was filed as active). Particulars: Potency: luciferase luminescence; viability change: measured here: cytotoxicity max response. An outline of the steps:
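Concentration-response test in A549 ARE_Fluc reporter cells (5% FBS OPTI-MEM), compound exposure 18-24 h at 37°C, 5% CO2. Cell viability measured first by CellTiter-Fluor fluorescence; ARE-driven luciferase luminescence then measured as Nrf2 activity.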

Assay [9] is described as follows: qHTS for Inhibitors of Cell Surface uPA Generation: Validation Assay (AID 493164).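 Note: RAW 264.7 macrophage cells exposed to compound for 18 h; 0% is about no effect.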 An outline of the steps:
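Compounds are titrated over seven points (2.45 nM–38.3 uM final) onto pre-plated RAW 264.7 cells and incubated for 18 h. Retained intracellular ATP, measured with ATP-Lite, indicates blocked lethal factor entry.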

The target of assay [10] is Galactokinase (Homo sapiens) (UniProt P51570). As to the kind of experiment: qHTS Validation Assay for Inhibitors of Human Galactokinase (GALK) (AID 493189). Note: 0% is about no effect. An outline of the steps:
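GALK (5 nM) with 35 uM ATP and 100 uM galactose in HEPES pH8.0, MgCl2, NaCl, DTT, BSA; 1 h at room temperature. Residual ATP read by Kinase-Glo Plus luminescence after 10 min.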

The nature of assay [11]: Validation screen for small molecules that induce DNA re-replication in SW480 colon adenocarcinoma cells (AID 504364). Note: 0% is about no effect. An outline of the steps: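 Read-out: total Hoechst intensity of nuclei by fluorescence scanning imager; hits raise the fraction of nuclei with elevated DNA content. Cells received compound for 48 hr at 37 C before a 40 min stain.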
In assay [12] the target is Peptidyl-prolyl cis-trans isomerase NIMA-interacting 1 (Homo sapiens) (UniProt Q13526). As to the kind of experiment: qHTS Validation Assay to Find Inhibitors of Pin1 (AID 504536; active = well fitted inhibition curve with a large enough effect in the polarisation, with a control signal flat, not every such curve was filed as active; the % refers to the polarisation;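 note: 0% = full Pin1 enzyme wells and -100% = no-enzyme wells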). An outline of the steps: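 Fluorescence polarization competition: compounds (titration) displace HiFluor-488-labeled Pin1-1b peptide from Pin1 (0.3 uM final) in pH 7.5 HEPES buffer with DTT, 10 min at room temperature; %Activity normalized to no-enzyme wells, curves fitted.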

Assay [13] has as its target Phosphoglycerate kinase, glycosomal (Trypanosoma brucei brucei) (UniProt P07378). As to the kind of experiment: qHTS Validation Assay to Find Inhibitors of Phosphoglycerate Kinase (AID 504547).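 Note: control wells lack PGK and mark full inhibition.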 An outline of the steps:
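Luminescence end-point (Kinase-Glo Plus, 10 min) after a 60 min room-temperature coupled reaction. GAPDH at 100nM final supplies 1,3-BPG to PGK. Buffer: 100mM TEA pH 7.6, 5mM MgCl2, 0.01% Tween-20. Wells lacking PGK served as controls.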

The target of assay [14] is phosphoglycerate mutase (Leishmania major) (UniProt Q4Q090). As to the kind of experiment: qHTS Validation Assay to Find Inhibitors of Phosphoglycerate Mutase (AID 504548). Note: series mostly up to about 58 µM; % is set by controls: 0 for no effect and ±100 for the full control effect. Particulars: Potency: inhibition qHTS. In a few lines: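 Lm PGAM at 1.25 nM final with substrate in 100 mM TEA pH 7.6, 5 mM MgCl2, 0.01% Tween-20; 45 min at room temperature. Kinase-GloPlus added, 10 min, end-point luminescence read.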

For assay [15], the target named is Ubiquitin carboxyl-terminal hydrolase 1 (Homo sapiens) (UniProt O94782). As to the kind of experiment: Inhibitors of USP1/UAF1: Pilot qHTS (AID 504865). Note: nearly all actives have a fitted effect of over 35% in size. Note: potency is the fitted concentration of half-maximal effect. In a few lines: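 USP1/UAF1 complex (1nM) preincubated with compound 15 min at room temperature, then Ub-Rho substrate (150nM final) added. Fluorescence read kinetically at 480/540 nm, 6 reads every 60 seconds. Buffer: 50mM HEPES pH 7.8, 0.5mM EDTA, 0.1 mg/ml BSA, 1mM TCEP, 0.01% Tween-20.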

The nature of assay [16]: qHTS for Inhibitors of ATXN expression: Validation of Cytotoxic Assay (AID 588349). Note: % is set by controls: 0 for no effect and ±100 for the full control effect. An outline of the steps:
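Cytotoxicity counter-screen: HEK293 cells exposed to compound titrations, 72 hr, 37 degrees C. Read-out is intracellular ATP (CellTiter Glo luminescence) as a viability measure.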

Assay [17] in a line: qHTS for Inhibitors of ATXN expression: Validation (AID 588378). Note: series mostly up to about 57 µM; % is set by controls: 0 for no effect and ±100 for the full control effect; nearly all actives have a fitted effect of over 75% in size. In a few lines: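 Luminescence from an ATXN2-FFLuc reporter in HEK293 cells served as read-out after 24 h compound treatment at 37 degrees C; CellTiter-Fluor fluorescence was recorded first to assess viability.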
Assay [18] concerns the target Thyrotropin-releasing hormone receptor (Homo sapiens) (UniProt P34981). As to the kind of experiment: qHTS for Small Molecule Agonists and Allosteric Enhancers of Human TRH Receptor: Validation Screen for Agonists (AID 493127;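 active = calcium activation more than 3 SD above the typical response in the agonist read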;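 note: intracellular calcium rise by fluo-8 fluorescence before TRH EC20 addition; 0% is about no effect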). Particulars: TRH receptor agonist cell assay; at 2 µM; stronger effect = higher value. In a few lines:
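Read-out: intracellular calcium release measured kinetically by FDSS (fluo-8, ex 480/em 530 nm), 1 reading/s after a 10-cycle baseline. TRHR cells, 2000/well, cultured 18 h at 33.5C, dye-loaded at room temp. Compound-evoked positive calcium signal flags agonists.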

Sequence of Thyrotropin receptor (Homo sapiens) (P16473 whole entry, looked up): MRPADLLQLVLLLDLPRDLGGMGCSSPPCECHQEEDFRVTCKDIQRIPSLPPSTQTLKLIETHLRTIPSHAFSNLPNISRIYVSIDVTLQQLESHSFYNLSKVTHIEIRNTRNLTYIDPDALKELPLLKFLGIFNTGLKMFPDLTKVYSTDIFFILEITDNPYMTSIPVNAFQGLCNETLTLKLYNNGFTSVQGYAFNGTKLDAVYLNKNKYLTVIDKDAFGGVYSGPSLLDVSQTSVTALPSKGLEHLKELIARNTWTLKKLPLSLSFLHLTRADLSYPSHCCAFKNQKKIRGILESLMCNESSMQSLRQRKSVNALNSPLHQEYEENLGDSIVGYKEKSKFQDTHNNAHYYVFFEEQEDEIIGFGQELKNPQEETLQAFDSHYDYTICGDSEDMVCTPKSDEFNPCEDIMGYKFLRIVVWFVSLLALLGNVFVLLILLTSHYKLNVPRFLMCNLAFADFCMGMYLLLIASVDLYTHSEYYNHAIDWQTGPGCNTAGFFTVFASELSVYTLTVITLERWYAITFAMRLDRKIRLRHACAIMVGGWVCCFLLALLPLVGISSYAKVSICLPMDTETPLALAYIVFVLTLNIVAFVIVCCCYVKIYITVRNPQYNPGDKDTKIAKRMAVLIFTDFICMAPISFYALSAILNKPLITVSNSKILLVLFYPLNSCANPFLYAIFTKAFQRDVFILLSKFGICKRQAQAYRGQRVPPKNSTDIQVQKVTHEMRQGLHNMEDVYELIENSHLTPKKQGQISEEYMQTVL
Sequence of Phosphoglycerate kinase, glycosomal (Trypanosoma brucei brucei) (P07378 whole entry, looked up): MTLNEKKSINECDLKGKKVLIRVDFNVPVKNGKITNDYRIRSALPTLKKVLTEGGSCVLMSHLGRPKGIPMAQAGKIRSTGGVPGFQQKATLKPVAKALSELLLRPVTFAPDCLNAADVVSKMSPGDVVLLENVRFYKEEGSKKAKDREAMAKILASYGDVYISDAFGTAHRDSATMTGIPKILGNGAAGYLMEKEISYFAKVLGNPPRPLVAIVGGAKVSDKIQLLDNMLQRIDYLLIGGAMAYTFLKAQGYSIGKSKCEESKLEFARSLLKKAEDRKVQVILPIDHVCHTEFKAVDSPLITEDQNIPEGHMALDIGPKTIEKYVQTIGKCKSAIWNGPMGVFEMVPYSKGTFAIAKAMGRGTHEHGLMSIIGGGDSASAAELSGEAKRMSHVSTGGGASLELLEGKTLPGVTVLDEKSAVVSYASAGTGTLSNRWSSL
Sequence of Thyrotropin-releasing hormone receptor (Homo sapiens) (P34981 whole entry, looked up): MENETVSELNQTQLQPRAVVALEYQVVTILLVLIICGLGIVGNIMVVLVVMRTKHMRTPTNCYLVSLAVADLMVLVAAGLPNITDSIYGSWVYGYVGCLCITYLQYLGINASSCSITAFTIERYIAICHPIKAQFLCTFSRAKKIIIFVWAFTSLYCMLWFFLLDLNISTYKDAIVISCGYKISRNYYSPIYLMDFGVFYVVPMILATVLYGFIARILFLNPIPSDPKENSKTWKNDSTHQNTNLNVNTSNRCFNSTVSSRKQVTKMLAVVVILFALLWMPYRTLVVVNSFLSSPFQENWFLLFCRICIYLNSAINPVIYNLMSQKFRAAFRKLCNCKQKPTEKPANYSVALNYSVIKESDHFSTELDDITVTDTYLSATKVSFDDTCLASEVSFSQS
Sequence of Galactokinase (Homo sapiens) (P51570 whole entry, looked up): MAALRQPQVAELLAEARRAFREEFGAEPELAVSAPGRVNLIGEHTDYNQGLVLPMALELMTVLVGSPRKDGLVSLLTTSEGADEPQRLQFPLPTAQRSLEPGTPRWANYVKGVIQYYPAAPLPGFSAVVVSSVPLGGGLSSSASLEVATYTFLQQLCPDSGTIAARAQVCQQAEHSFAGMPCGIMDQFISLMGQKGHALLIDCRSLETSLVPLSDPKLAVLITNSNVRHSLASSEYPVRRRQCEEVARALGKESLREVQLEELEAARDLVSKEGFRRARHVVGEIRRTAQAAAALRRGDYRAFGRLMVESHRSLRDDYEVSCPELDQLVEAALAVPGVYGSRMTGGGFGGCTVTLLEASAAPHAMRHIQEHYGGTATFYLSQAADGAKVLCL
Sequence of Ubiquitin carboxyl-terminal hydrolase 1 (Homo sapiens) (O94782 whole entry, looked up): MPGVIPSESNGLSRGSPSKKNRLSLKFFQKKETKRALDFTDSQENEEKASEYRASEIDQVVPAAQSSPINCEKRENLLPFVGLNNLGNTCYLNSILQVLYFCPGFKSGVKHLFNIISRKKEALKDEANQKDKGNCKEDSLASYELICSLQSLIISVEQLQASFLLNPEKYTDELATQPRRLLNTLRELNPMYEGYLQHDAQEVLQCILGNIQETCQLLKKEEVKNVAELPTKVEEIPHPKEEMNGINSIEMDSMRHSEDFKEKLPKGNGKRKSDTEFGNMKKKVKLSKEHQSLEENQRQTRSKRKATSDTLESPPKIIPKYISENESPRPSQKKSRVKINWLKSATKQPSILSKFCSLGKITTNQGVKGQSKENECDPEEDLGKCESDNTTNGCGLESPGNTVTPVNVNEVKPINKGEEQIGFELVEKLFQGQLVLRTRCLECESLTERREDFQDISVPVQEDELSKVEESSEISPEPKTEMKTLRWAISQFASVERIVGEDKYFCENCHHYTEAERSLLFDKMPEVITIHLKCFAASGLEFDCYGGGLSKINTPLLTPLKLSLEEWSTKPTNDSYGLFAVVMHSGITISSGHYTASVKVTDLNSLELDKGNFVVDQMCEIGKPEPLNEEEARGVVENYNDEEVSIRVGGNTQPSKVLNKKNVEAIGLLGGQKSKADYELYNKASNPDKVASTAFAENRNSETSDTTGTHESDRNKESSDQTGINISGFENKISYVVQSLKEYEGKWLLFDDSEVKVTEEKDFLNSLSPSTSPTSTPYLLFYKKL
Sequence of D(1A) dopamine receptor (Homo sapiens) (P21728 whole entry, looked up): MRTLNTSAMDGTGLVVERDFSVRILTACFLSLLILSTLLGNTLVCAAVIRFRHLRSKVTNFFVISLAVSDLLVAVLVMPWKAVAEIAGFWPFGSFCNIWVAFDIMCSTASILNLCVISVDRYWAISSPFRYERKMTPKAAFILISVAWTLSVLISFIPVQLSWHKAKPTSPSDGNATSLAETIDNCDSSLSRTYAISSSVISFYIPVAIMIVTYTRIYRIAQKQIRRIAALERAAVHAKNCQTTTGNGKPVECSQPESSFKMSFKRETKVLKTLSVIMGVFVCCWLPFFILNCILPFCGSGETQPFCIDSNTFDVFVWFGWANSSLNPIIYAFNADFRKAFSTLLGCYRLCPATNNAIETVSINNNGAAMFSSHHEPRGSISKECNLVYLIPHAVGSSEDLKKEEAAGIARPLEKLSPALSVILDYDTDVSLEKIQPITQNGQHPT
Sequence of Peptidyl-prolyl cis-trans isomerase NIMA-interacting 1 (Homo sapiens) (Q13526 whole entry, looked up): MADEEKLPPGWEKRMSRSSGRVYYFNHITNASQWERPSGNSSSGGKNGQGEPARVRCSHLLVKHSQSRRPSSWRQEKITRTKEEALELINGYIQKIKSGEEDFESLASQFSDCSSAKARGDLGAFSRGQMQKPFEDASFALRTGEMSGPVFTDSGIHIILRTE
Sequence of phosphoglycerate mutase (Leishmania major) (Q4Q090 1-553): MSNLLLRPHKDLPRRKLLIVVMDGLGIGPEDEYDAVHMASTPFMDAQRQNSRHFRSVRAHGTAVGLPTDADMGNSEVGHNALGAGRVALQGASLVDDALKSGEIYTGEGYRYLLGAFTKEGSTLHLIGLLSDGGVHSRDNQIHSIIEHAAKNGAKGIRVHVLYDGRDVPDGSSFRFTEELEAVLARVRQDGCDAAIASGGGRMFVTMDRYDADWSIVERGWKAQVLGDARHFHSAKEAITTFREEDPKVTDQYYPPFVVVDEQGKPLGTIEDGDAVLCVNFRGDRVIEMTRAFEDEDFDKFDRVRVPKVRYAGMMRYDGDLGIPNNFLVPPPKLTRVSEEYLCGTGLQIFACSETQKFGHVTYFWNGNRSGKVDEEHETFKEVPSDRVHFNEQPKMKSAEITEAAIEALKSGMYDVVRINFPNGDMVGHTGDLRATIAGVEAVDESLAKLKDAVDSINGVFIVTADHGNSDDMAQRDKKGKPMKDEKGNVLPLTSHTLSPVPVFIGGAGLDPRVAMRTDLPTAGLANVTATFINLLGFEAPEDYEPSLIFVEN
Sequence of Transient receptor potential cation channel subfamily V member 1 (Homo sapiens) (Q8NER1 whole entry, looked up): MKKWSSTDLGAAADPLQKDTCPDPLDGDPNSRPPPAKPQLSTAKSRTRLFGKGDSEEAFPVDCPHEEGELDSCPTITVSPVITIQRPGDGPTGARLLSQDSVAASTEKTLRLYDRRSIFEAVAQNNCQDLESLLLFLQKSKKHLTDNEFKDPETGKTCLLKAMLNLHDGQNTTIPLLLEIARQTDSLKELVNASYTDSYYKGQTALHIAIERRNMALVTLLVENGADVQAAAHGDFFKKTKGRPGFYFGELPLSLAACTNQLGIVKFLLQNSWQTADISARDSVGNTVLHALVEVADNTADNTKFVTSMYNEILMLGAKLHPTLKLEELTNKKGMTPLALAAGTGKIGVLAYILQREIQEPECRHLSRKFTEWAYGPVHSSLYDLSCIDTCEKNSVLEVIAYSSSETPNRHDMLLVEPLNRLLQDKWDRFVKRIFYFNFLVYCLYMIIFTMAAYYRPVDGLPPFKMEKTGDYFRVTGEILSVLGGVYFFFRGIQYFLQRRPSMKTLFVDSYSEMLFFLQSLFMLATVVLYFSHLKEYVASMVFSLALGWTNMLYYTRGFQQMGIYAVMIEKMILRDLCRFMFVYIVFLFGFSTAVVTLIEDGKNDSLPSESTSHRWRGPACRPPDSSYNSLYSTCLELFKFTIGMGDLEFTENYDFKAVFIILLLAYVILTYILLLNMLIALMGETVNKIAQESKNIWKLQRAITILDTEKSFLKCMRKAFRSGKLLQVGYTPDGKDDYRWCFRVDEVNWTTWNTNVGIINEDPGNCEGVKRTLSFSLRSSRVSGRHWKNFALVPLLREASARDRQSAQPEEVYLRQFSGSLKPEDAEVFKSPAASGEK

As to `Cc1cc2c(cc1Cl)N(C(=O)Nc1ccnc3ccccc13)CC2`, the outcome in assay [1], in [2] and in assay [9] was inactive. The Potency result in assay [3], in assay [4], in assay [5], in assay [6], in assay [7] and in [8] was “inactive” throughout. Also, the Potency entry in [10], in assay [11], in assay [12], in [13], in [14] and in assay [15] was “inactive” in each case. The Potency entry in assay [16] and in [17] was “inactive” throughout. In assay [8], this molecule returned a viability change of 1.57%.

Turning to `O=c1ccc2c(OCCCCc3ccccc3)c3ccoc3cc2o1`, the result in assay [1], in assay [2] and in [9] was inactive. Also, the Potency result in [3], in assay [4], in assay [5], in [6], in assay [8] and in assay [10] was “inactive” throughout. The Potency result in assay [11], in assay [12], in assay [13], in assay [14], in assay [15] and in assay [16] was “inactive” in each case. Further, the activation in [18] was -9.69% (inactive). Besides, the viability change in assay [8] was 4.36%.

On to `CC(C)NCC(O)COc1ccc(CC(N)=O)cc1` (stereo not given), for which the result in assay [1], in assay [2] and in [9] was inactive. Also, the Potency entry in [3], in assay [4], in assay [5], in [6], in [8] and in assay [10] was “inactive” throughout. Also, the Potency result in assay [11], in assay [12], in [13], in assay [14], in assay [15] and in [16] was “inactive” in each case. For the same molecule, in assay [17], the Potency result was “inactive”. Besides, in [18], the activation was 0.875% (inactive). Besides, the viability change in assay [8] was found to be 0.809%.

As to `N[C@H](C(=O)O)[C@H]1C[C@@H]1C(=O)O`, the outcome in assay [1] and in assay [2] was inactive. Moreover, the Potency result in [3], in assay [4], in [5], in [6], in assay [7] and in assay [8] was “inactive” throughout. The Potency entry in assay [10], in assay [11], in [12], in assay [13], in assay [14] and in [15] was “inactive” in each case. In addition, in [17], the Potency entry was “inactive”. In addition, in assay [8], the viability change came out at 2.9%.

Turning to `OC[C@H]1O[C@@H](n2cnc3cncnc32)[C@H](O)[C@@H]1O`, the outcome in [1], in assay [2] and in [9] was inactive. Also, the Potency result in assay [3], in assay [4], in assay [5], in [6], in [8] and in assay [10] was “inactive” in each case. Also, the Potency entry in assay [11], in assay [12], in [13], in assay [14], in assay [15] and in assay [16] was “inactive” each time. In addition, in assay [17], the Potency result is “inactive”. Further, the activation in assay [18] is 1.44% (inactive). For the same molecule, the viability change in [8] was determined as 10.1%.

On to `CN1CCC2(CCN3CCc4c(oc5ccccc45)C3C2)N(C)C1=O` (stereo not given), for which the result in [1], in [2] and in assay [9] was inactive. In addition, the Potency result in assay [3], in [4], in assay [6], in [7], in assay [10] and in assay [11] was “inactive” each time. The Potency result in assay [12], in assay [13], in assay [14], in assay [15], in [16] and in [17] was “inactive” in each case. Also, the Potency in assay [5] is 10 µM (active).

Take `C/C(=C\c1ccc(C(=O)O)cc1)c1ccc2c(c1)C(C)(C)CCC2(C)C`: the outcome in assay [1], in assay [2] and in assay [9] was inactive. In addition, the Potency entry in assay [3], in assay [4], in [5], in [6], in [7] and in assay [10] was “inactive” each time. Moreover, the Potency result in assay [11], in assay [14], in assay [16] and in assay [17] was “inactive” each time. The Potency in assay [15] is 31.6 µM (active).

On to `CCCCOc1cc(CC2CNC(=O)N2)ccc1OC` (stereo not given), for which the result in assay [1], in assay [2] and in [9] was inactive. In addition, the Potency result in assay [3], in assay [4], in assay [5], in assay [6], in assay [7] and in assay [8] was “inactive” in each case. Also, the Potency result in [10], in [11], in assay [12], in [13], in assay [14] and in assay [15] was “inactive” throughout. Moreover, the Potency entry in [16] and in assay [17] was “inactive” throughout. The same molecule yielded a viability change in assay [8] of 4.87%.

The record behind these values is PubChem BioAssay (NCATS).
